# “And” between values parts separate entries of the source, which are not always exact repeats. Equal values may be shown once.
# Test system: HepG2
# Experiment: GSK_TCMDC: Percent inhibition of human HepG2 cell line. Test compounds present at 10uM.
# Format: functional
row,Structure (SMILES),Inhibition
1,CCOc1cc[nH]c(=O)n1,0%
2,Cc1cc(C(=O)Nc2ccc3c(c2)CCN3C2CCN(Cc3csc4ccccc34)C2)no1 (stereo not given),1%
3,CCC(=O)Oc1ccc(NC(=O)c2cccc(OC)c2)cc1,17%
4,COc1cccc(-c2csc(C(=O)NC3CCCCN(Cc4ccc(C(C)(C)C)cc4)C3)c2)c1.O=C(O)C(F)(F)F (stereo not given),9%
5,O=C(c1ccc(-c2cccc(-c3nc4cc(C(F)(F)F)ccc4[nH]3)c2)cc1)N1CCCCC1CN1CCC(O)C1 (stereo not given),29%
6,O=C(NCCCN1CCOCC1)c1cccc(Nc2nccc(Nc3ccc(Oc4ccccc4)cc3)n2)c1,34%
7,Cc1nc(O)c2c(ccc3ccc(CNc4ccc(C(=O)N[C@@H](CCC(=O)O)C(=O)O)c(F)c4)cc32)n1,41%
8,O=C(Nc1nc2cc(S(=O)(=O)NCCc3ccc(F)cc3)ccc2n1CCCn1ccnc1)c1ccc(Cl)cc1.O=C(O)C(F)(F)F,18%
9,CC(C)n1ncc2c(C(=O)N3CCCc4ccccc43)cc(-c3ccccc3)nc21,5%
10,CCOc1cc2ncnc(Nc3ccc(OCc4ccccc4F)c(Cl)c3)c2cc1OCC.Cl,4%
11,CCOC(=O)c1cccc(NC(=O)Nc2cccc(-c3ncc(OCCCN)c4c3nc(-c3nonc3N)n4CC)c2)c1.O=C(O)C(F)(F)F,16%
12,CCOc1cccc(C2c3c(oc4ccccc4c3=O)C(=O)N2CCN(CC)CC)c1 (stereo not given),5%
13,O=[N+]([O-])c1ccc2nc(Nc3cccc(C(F)(F)F)c3)c(Nc3cccc(C(F)(F)F)c3)nc2c1,0%
14,COc1ccc2nccc([C@@H](O)CN3CCC(NCc4nc5c(cc4Cl)SCC(=O)N5)C(F)C3)c2c1.Cl (stereo not given in full),20% and 10%
15,Cc1c2c(nn1-c1ccccc1)C(c1ccccc1)N(c1ccccc1)C2=O (stereo not given),42%
16,CC(=O)Nc1ccc(C(=O)NC2CCN(c3ccnc4cc(Cl)ccc34)CC2)cc1.O=C(O)C(F)(F)F,5%
17,CN(C(=O)c1ccccc1)C1c2cc(C#N)ccc2OC(C)(C)C1O (stereo not given),8%
18,CCOc1cc(CC)ccc1C1CCN(CCCCNC(=O)c2ccc(NC(=O)c3ccc(Cl)cc3)cc2)CC1.Cl,11%
19,COc1ccccc1CN1CCC(NC(=O)c2ccc(-c3cccc(Cl)c3)s2)CC1.O=C(O)C(F)(F)F,49%
20,Cc1cc(NC(=O)c2cccs2)ccc1OC1CCN(Cc2ccccc2)CC1.O=C(O)C(F)(F)F,10%

row,Structure (SMILES),Inhibition
1,CCCCCCNC(=O)c1nn(CCN2CCC(N3CCCC3)CC2)cc1-c1ccc(Cl)c(Cl)c1,31%
2,Cc1cc2[nH]c(-c3ccc(C(=O)NCCCN4CCN(c5cccc(Cl)c5)CC4)s3)nc2cc1Cl,7%
3,CN1CCN(c2ccc(-c3cccc(NC(=O)c4ccc5ccccc5c4)c3)nn2)CC1,17%
4,C[C@@H](N/C(=N\c1ccc(-c2ccccc2)cc1)Nc1ccc(C#N)cc1O)c1ccc(Br)cc1,9%
5,COc1ccc(CCn2c(=N)c(C(=O)NCc3ccccc3)cc3c(=O)n4cccc(C)c4nc32)cc1,29%
6,Cc1cccc(CN2CCC(Oc3ccc(NC(=O)c4cccs4)cc3Cl)CC2)n1.O=C(O)C(F)(F)F,27%
7,C#CCCC(=O)Nc1cccc(-c2cccc(-c3nc4cccc(C)c4[nH]3)c2)c1,30%
8,CCCC1(NC[C@@H](O)[C@H](Cc2ccccc2)NC(=O)c2cc(NCC)cc(N3CCCCS3(=O)=O)c2)CCCCC1.Cl,4%
9,CC(=O)Oc1cc(C(=O)Nc2ccc(Cl)cc2)cc2ccccc12,16%
10,CCc1nc2ccc(C(=O)OC)nc2n1Cc1ccc2oc(-c3ccccc3N)c(Br)c2c1,8%
11,CC(=O)Nc1ccc(C#Cc2ccc(-c3c(C)[nH]c(C)c(Cl)c3=O)cc2)cc1,0%
12,Br.CCc1c(CCNCCCCCCNCCc2ccc(Br)cc2)ccc(O)c1O,11%
13,CCc1cn(C)c2c(N3CCCC3=O)cc(C(=O)N[C@@H](Cc3ccccc3)[C@H](O)CNC3CCCCC3)cc12,8%
14,Cc1nc2nc(N)nc(N)c2c(C)c1Cc1cccc(F)c1.Cl,65%
15,c1ccc(CNc2nc(NCCN3CCCCC3)nc3ccccc23)cc1,19%
16,O=[N+]([O-])c1ccc(C2=NN(S(=O)(=O)c3c(Cl)cc(Cl)cc3Cl)CCCC2)cc1,5%
17,COc1ccc2c(-c3ccccc3)noc2c1,0%
18,CCN(CCCN1CCCCC1)c1cc(C)nc(Nc2ccc(C)c(Cl)c2)n1.O=C(O)C(F)(F)F,32%
19,CC1=C(C(=O)OC(C)C)C(c2ccccc2Cl)C2=C(CC(c3ccccc3)CC2=O)N1 (stereo not given),15%
20,O=C(Cc1c[nH]cn1)Nc1cccc(-c2ccc(-c3nc4cc(F)ccc4[nH]3)cc2)c1,4%
